Hits are enriched below; roughly 3.4% of the tested compounds scored in any of these assays.
PLC-beta3 inh: PLC-beta3 (human) inhibition, primary screen | Q01970 | Purified PLC-beta3, fluorogenic substrate, fluorescence | inhibition, % at 12.2 µM | 370,000 compounds, 0.18% hits | AID 720704; in the data active = inhibition above about 11%;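 note: 0% = median of compound wells on plate and 100% = full blocker control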
ADAM10 inh: ADAM10 inhibition, QFRET primary screen. O14672. recombinant ADAM10, EDANS/DABCYL FRET peptide cleavage, 3 h. inhibition, % at 7 µM. 370,000 compounds, 0.62% hits;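 active = inhibition above a per-campaign cutoff equal to the mean of compounds falling between control-based bounds plus 3 SD, cut at about 20% in these data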;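 note: 0% = DMSO wells while the 100% control is not disclosed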
PLC-gamma1 inh: PLC-gamma1 (human) inhibition, primary screen; P19174; purified PLC-gamma1, fluorogenic substrate, fluorescence; inhibition, % at 12.2 µM; 370,000 compounds, 0.84% hits; AID 720700
ADAM17 inh: ADAM17 inhibition, QFRET primary screen; P78536; recombinant ADAM17, EDANS/DABCYL FRET peptide cleavage; inhibition, % at 6.95 µM; 370,000 compounds, 0.83% hits; AID 720648;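 active = inhibition above the mean of compounds lying between control limits plus 3 SD, set per campaign, cut at about 8.5% in these data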;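 note: 0% = DMSO-only wells as the low control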
KLK7 zymogen act: proKLK7 (human) activation, primary screen | purified proKLK7, EDANS-DABCYL substrate fluorescence; 100% is mature enzyme control, 0% vehicle | 370,000 compounds, 0.9% hits | AID 652039 | activation, % at 7 µM | P49862;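 active = activation above the mean of all tested compounds plus 3 SD, computed per campaign excluding outliers beyond control limits, cut at about 13% in these data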
Target sequence (P49862 whole entry, looked up): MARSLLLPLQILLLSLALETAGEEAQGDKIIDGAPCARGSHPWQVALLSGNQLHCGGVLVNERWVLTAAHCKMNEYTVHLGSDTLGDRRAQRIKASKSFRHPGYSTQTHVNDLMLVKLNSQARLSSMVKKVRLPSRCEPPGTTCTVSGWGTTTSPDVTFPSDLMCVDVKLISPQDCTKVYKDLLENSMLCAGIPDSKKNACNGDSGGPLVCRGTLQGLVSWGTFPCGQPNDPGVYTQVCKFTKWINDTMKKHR
HGIII-sPLA2 inh: Inhibits HGIII-sPLA2 liposome hydrolysis, primary screen. Q9NZ20. QFRET BODIPY PC-A2 liposome hydrolysis, fluorescence. inhibition, % at 12.2 µM. 370,000 compounds, 0.56% hits. AID 743126;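 active = inhibition above mean plus 3 SD of compounds lying within the high and low control bounds, cut at about 19% in these data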;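 note: 0% = median of test compound wells and 100% = no enzyme DMSO wells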
PLCgamma1 ctr: PLC-gamma1 inhibition, counter-screen for PLC-beta3 hits. shares compounds with PLC-gamma1 inh. inhibition, % at 12.3 µM. purified PLC-gamma1, fluorogenic substrate, fluorescence. 3,300 compounds, 3.1% hits. AID 743258
PLCbeta3 conf: human PLC-beta3 inhibition, confirmation; 3,300 compounds, 1% hits; AID 743261; purified PLC-beta3, fluorogenic substrate fluorescence; inhibition, % at 12.3 µM; shares compounds with PLC-gamma1 inh; in the data active = inhibition above about 11%
* marks the source's active call; other numbers are inactive results; i = inactive; x = no result shown. Cut-off read from the data, not from the text of the source, unless noted: active = inhibition above about 9.5%; inactive = the rest.

SMILES	PLC-beta3 inh	ADAM10 inh	PLC-gamma1 inh	ADAM17 inh	KLK7 zymogen act	HGIII-sPLA2 inh	PLCgamma1 ctr	PLCbeta3 conf
O=S(=O)([N-]c1nc2ccccc2nc1-[n+]1ccccc1)c1ccc(F)cc1	-2	-4	11*	1	0	12	-7	-7
CC(C)Cn1c(-c2csc3ccccc23)n[nH]c1=S	2	7	-2	-2	0	13	x	x
C=CCNC(=O)C(C(=O)OCC)C1CCCCC1 (centres undefined)	14*	7	10*	6	0	-4	-2	-8
COc1cc(-c2ccc3c(=O)c4ccccc4n(C)c3c2)cc(OC)c1OC	-420	-156	-314	-48	-8	-13	x	x
CCOC(=O)N1CCC(NC(=O)CCN2C(=O)C3C4C=CC(C4)C3C2=O)CC1 (centres undefined)	5	7	10*	1	0	11	8	2
COc1ccc(N2CC(C(=O)Nc3cccc(OC(C)C)c3)CC2=O)cc1 (centres undefined)	-8	-3	1	-4	0	-8	x	x
COc1ccc([C@H]2/C=C\CN(C(=O)c3ccc(C)cc3)[C@@H](C)C(=O)N2Cc2ccc(F)cc2)cc1	2	15	2	2	0	-7	x	x
COc1cc(C(=O)NCCN2C(=O)S/C(=C\c3cccs3)C2=O)cc(OC)c1OC	1	4	10*	-2	0	6	1	2
O=C(Nc1ccc2c(c1)OCO2)c1cc(C2CCCCN2C(=O)c2ccc(Cl)cc2)on1 (centres undefined)	-13	3	-4	-1	0	2	x	x
Cc1cccc(Oc2ccc(C(=O)NC3CCSC3=O)cn2)c1C (centres undefined)	15*	6	4	7	1	4	-1	0
C[C@@H]1CN([C@H](C)CO)C(=O)CCCn2cc(nn2)CO[C@H]1CN(C)S(=O)(=O)c1cn(C)cn1	3	6	1	0	0	6	x	x
CC(=O)N1c2ccccc2-c2nc3ccccc3n2C1C (centres undefined)	-4	-9	-2	-2	1	-5	x	x
O=C(O)c1ccc(Cl)cc1NC(=O)C1CCCO1 (centres undefined)	12*	3	2	1	-1	3	-6	-6
O=C(CSc1nnnn1-c1ccccc1)Nc1ccc(Cl)cc1	4	8	14*	1	0	-14	-7	-2
CCCCC(=O)c1ccc(OC(=O)c2ccc([N+](=O)[O-])cc2)cc1	-6	-15	1	-3	0	4	x	x
CCC(Sc1nc(C)cc(C)n1)C(=O)Nc1cc(C)on1 (centres undefined)	11*	2	11*	4	0	-2	-6	-1
CC(=O)Nc1cccc(-c2cnc(NC(C)=O)cn2)c1	-3	-17	-3	3	0	-2	x	x
CCOc1ncccc1C(=O)NCCN1C(=O)S/C(=C/c2cccs2)C1=O	9	6	13*	1	-1	1	-2	2
COc1ccc(NC(=O)Cn2nnc(C(=O)NCc3ccc(C)cc3)c2N)cc1Cl	-6	2	13*	-2	0	3	-2	-2
CC(O)(c1cccnc1)c1nc(-c2cc(F)cc(F)c2)cs1 (centres undefined)	2	-4	-2	-2	-1	-9	x	x
Clc1nc(N2CCOCC2)ncc1Br	-5	12	12*	0	1	2	-7	1
CCCCn1c(N)c(N(CC)C(=O)c2ccccc2F)c(=O)[nH]c1=O	6	3	12*	1	-1	8	-3	1
Cc1cc(=O)oc2c(C)c(OCC(=O)N3CCC(C(=O)O)CC3)ccc12	-13	-266	-13	-65	2	-4	x	x
CN(C)c1ccc(NC(=S)NC(=O)/C=C/c2ccc(Cl)cc2)cc1	-3	10	-1	1	0	4	x	x
O=C(c1cnc(-c2ccccc2)s1)c1ccc(Cl)cc1Cl	2	8	9.7*	2	0	-2	-2	-2
SMILES	PLC-beta3 inh	ADAM10 inh	PLC-gamma1 inh	ADAM17 inh	KLK7 zymogen act	HGIII-sPLA2 inh	PLCgamma1 ctr	PLCbeta3 conf
Cc1ccc(S(=O)(=O)N2CCOCC2)cc1NC(=O)c1cc2c(s1)CCC2	3	12	10*	2	1	-10	-6	-2
CCn1cc(C(=O)N2CCc3ccccc32)c(=O)c2cc(S(=O)(=O)N3CCOCC3)ccc21	1	-4	-2	1	0	-3	x	x
O=[N+]([O-])c1cc(S(=O)(=O)NCc2ccco2)ccc1NN=Cc1ccccn1	2	-1	2	1	0	-3	x	x
CCn1c(SCC(=O)c2ccccc2)nc2c(c1=O)SC(C)C2 (centres undefined)	2	7	11*	4	0	-29	-4	0
Cc1cccc(CC2S/C(=N/N=C/c3ccco3)N(c3ccccc3)C2=O)c1 (centres undefined)	4	8	11*	3	0	-15	0	-1
CC(=O)N1CCc2cc(S(=O)(=O)NC(C(=O)Nc3ccc4c(c3)OCCO4)C(C)C)ccc21 (centres undefined)	3	11	11*	3	0	11	3	5
O=C(/C=C/c1ccco1)NC(=S)Nc1ccc(C(=O)O)cc1	-11	-3	26*	-3	0	-5	17*	-7
COCCN1C(=O)[C@H]2C[C@@]13O[C@H](C1CCCCC1)N=C3CC1c3ccccc3C[C@@]12C (some centres undefined)	-2	-13	1	-6	0	1	x	x
Cc1ccc(N2C(=O)c3cccc4cccc(c34)C2=O)cc1	1	-1	1	-1	-1	-3	x	x
Cc1cc(=O)n2c(ccc3ccccc32)c1C#N	-7	-4	-5	-1	0	3	x	x
CC(C)c1ccc(Nc2nnc(SCC(=O)NCC3CCCO3)s2)cc1 (centres undefined)	2	-9	1	-2	0	-2	x	x
O=C(Nc1ncccn1)C1CCCCC1	-4	9	11*	-3	1	12	-9	-1
S=C(Nc1ccccc1)N1CCCCC1	2	2	3	0	0	0	x	x
